From PubChem BioAssay AID2284339 (EPA ToxCast)
Calls of active or inactive are those of the source. How the source made its calls: active means hit-call score of the fitted dose curve at least 0.9, where 1 is the maximum; inactive means score below 0.9.

Tested on: NCBI gene 100038242
Assay: CCTE_GLTED_xDIO3: CCTE's Xenopus Iodothyronine Deiodinase Type 3 (xDIO3) Inhibition Assay, Great Lakes Toxicology and Ecology Division (GLTED) Lab
Experimental: CCTE_GLTED_xDIO3 is a cell-free, single-readout assay designed to test the inhibitory activity of chemicals toward Xenopus (frog) iodothyronine Deiodinase Type 3 (DIO3) enzyme. Enzyme is incubated in presence of test chemical for 3 hours during which uninhibited enzyme liberates free iodide from substrate. Free iodide is measured in a second step using the Sandell-Kolthoff method.CCTE_GLTED_xDIO3 is the assay component measured from the CCTE_GLTED_xDIO assay. It is designed to make measurements of enzyme activity, a form of enzyme reporter, as detected with absorbance signals by spectrophotometry.Data from the assay component CCTE_GLTED_xDIO3 was analyzed at the assay endpoint CCTE_GLTED_xDIO3 in the positive analysis fitting direction relative to DMSO as the negative control and baseline of activity. Using a type of enzyme reporter, loss-of-signal activity can be used to understand deiodinase Type 3 activity. To generalize the intended target to other relatable targets, this assay endpoint is annotated to the 'deiodinase' intended target family, where the subfamily is 'deiodinase Type 3'.
[…]

How did the AC50 turn out when `COc1cc(O)c(CC=C(C)C)c(O)c1C(=O)/C=C/c1ccc(O)cc1` was run?
The AC50 was 0.16 µM (active).

Which AC50 does the source give for `C=C(C)C(=O)OCC(F)(F)C(F)(F)C(F)(F)C(F)F` here?
Its AC50 is 17.7 µM (active).

Which AC50 does the source give for `C=CC(=O)OCCC(F)(F)C(F)(F)C(F)(F)C(F)(F)F` here?
Its AC50 is 24.4 µM (active).

Which AC50 does the source give for `C=CC(=O)OCC(F)(F)C(F)(F)C(F)(F)C(F)(F)C(F)(F)C(F)(F)C(F)(F)C(F)F` here?
Its AC50 is 20.7 µM (active).

For `C=CC(=O)OCC(F)(F)C(F)(F)C(F)(F)C(F)(F)COC(=O)C=C`, which AC50 is on record?
Its AC50 is 15.9 µM (active).

With `C=C(C)C(=O)OCC(F)(F)C(F)(F)C(F)(F)F` as the compound, how does the outcome read?
Its outcome is “inactive”.

How did the outcome turn out when `O=P(O)(O)CCC(F)(F)C(F)(F)C(F)(F)C(F)(F)C(F)(F)C(F)(F)C(F)(F)C(F)(F)F` was run?
The outcome was “inactive”.

With `O=C(O)C(F)(F)C(F)(F)C(F)(F)C(F)(F)C(F)(F)C(F)(F)C(F)(F)C(F)(F)C(F)(F)C(F)(F)C(F)(F)C(F)(F)F` as the compound, how does the outcome read?
The outcome was “inactive”.

Which outcome does the source give for `O=C(Cl)C(F)(F)C(F)(F)C(F)(F)C(F)(F)C(F)(F)C(F)(F)C(F)(F)C(F)(F)F` here?
Its outcome is “inactive”.

With `C=CC(=O)OCC(F)(F)C(F)(F)C(F)(F)COC(=O)C=C` as the compound, how does the AC50 read?
The AC50 was 33.5 µM (active).

Which outcome does the source give for `O=C(O)C(F)(F)C(F)(F)C(F)(F)C(F)(F)C(F)(F)C(F)(F)C(F)(F)C(F)(F)Cl` here?
The outcome was “inactive”.

How did the AC50 turn out when `O=C(O)C(F)(F)OC(F)(F)C(F)(F)OC(F)(F)C(F)(F)OC(F)(F)C(F)(F)C(F)(F)C(F)(F)F` was run?
The AC50 was 72.2 µM (active).

With `O=C(O)C(F)(F)C(F)(F)C(F)(F)C(F)(F)C(F)(F)C(F)(F)C(F)(F)C(F)(F)C(F)(F)C(F)F` as the compound, how does the AC50 read?
Its AC50 is 161 µM (active).

How did the AC50 turn out when `OC(O)(C(F)C(O)(O)C(F)(F)F)C(F)(F)F` was run?
The AC50 was 19.8 µM (active).
